From ChEMBL document CHEMBL3988442, “University of Dundee, Small-Polar-MMV Screening Library” (2021) come the findings set out here.

This test addresses Shiga toxin 2 (Escherichia coli O157:H7) (UniProt P09385+P09386). Nature of the test: E. coli 0.157:H7 Shiga Toxin SOP - stx2 screening assay. It is filed as functional. Further details: scale not given: direction of the effect not stated beside the values. The settings on record: 30 µM.
In the case of `O=C(c1ccc(N2CCCC2)nn1)N1CCCC(n2cccn2)C1` (stereo not given), the Percent Effect is 23.7%.
As for `COc1ncc(C2(O)CCN(Cc3ccccc3O)CC2)c(OC)n1`, the Percent Effect is -22.9%.
Turning to `Cc1ncc2c(n1)CCN(Cc1nc3ccccc3o1)C2`, the Percent Effect is -21.4%.
`CC(C)n1ccnc1CN1CCCN(C(=O)c2cccnc2O)CC1`: the Percent Effect is -43.9%.
The result for `Cc1cccc2c1cnn2CCCNC(=O)CCCC(=O)O` reads -61.8%; that for `C[C@@H]1CN(C2(C(=O)N3CCOCC3)Cc3ccccc3C2)C[C@H](C)O1`, -11.4%; that for `Cc1oncc1C(=O)N1CCC2(C1)CN(c1cccnc1)C(=O)CN2C` (stereo not given), -13.7%.
`Cc1noc(C(C)C)c1C(=O)NCC(c1cccc(F)c1)N(C)C` (stereo not given): the Percent Effect was 8.91%.
The same measure for `CN(C)C(=O)CN1CCCCC1c1nc(N)ncc1-c1cccc(F)c1` (stereo not given): -2.08%; for `CCOC(C)c1nc(CN2CCN(c3nccc(C)n3)CC2)cs1` (stereo not given): -1.8%.
Turning to `CSCCCN1CCn2nc(CNC(C)=O)cc2C1`, the Percent Effect was -62.7%.
The result for `CCn1ncc2c1C(COCC1CC1)CN(C(=O)c1cccs1)C2` (stereo not given) reads 33.1%.
The same measure for `Cc1cc(C)n(C2CN(CC(O)c3ccc4c(c3)OCO4)C2)n1` (stereo not given): 7.61%; for `Cc1ccc(OCCC(=O)NC2CCc3nccn3C2)cc1` (stereo not given): -18%.
With `Cc1cc(C)c(OCC(=O)NS(=O)(=O)c2c(C)noc2C)c(C)c1`, the Percent Effect was 21.6%.
Consider `O=C1OC2(CCN(C3CCCOC3)CC2)CN1CCc1ccccc1` (stereo not given), for which the Percent Effect was -27.2%.
Take `CCOC(=O)c1sc2ccsc2c1CN`: the Percent Effect came to 42.1%.
The same measure for `COc1ccc(C(=O)NS(=O)(=O)c2cncc(Br)c2)cc1OC`: 3.4%; for `CC(C)CN1C[C@H]2CCN(c3ncccn3)CC[C@H]2S1(=O)=O`: -33%.
As for `Cc1cc(C[C@@H]2COC[C@@H]2NC(=O)CN2CCCC2)on1`, the Percent Effect was -10.1%.
The same measure for `CC(C)(C)C(O)CN1CCN(C(=O)c2cccc3[nH]ncc23)CC1` (stereo not given): -5.59%.
The same measure for `Cc1cccc(C2(NC(=O)CCN3C(=O)CCC3=O)CCCC2)c1`: 10.2%; for `O=C(Nc1ccc(F)c(Br)c1)N1CCCC1`: -23.1%.
The result for `Cc1ccc(C(=O)N2CCCC3(CCCC(=O)N3C)C2)cc1F` (stereo not given) reads -5.85%.
For `CC(O)CN1CCC(CNCc2cccc(OC(C)C)c2)CC1` (stereo not given), the Percent Effect is -10.6%.
The same measure for `CCC(O)CN1CCN(C(=O)c2cccn2Cc2cccs2)CC1` (stereo not given): 9.26%.
For the compound `CC(NC(=O)CSCC(=O)Nc1ccccc1)c1ccccc1` (stereo not given), the Percent Effect amounted to 16.8%.
The same measure for `Cc1cnn(CC2CCCN2Cc2nnsc2Cl)c1` (stereo not given): 9.02%; for `Cc1cnn(CC2CCCN2C(=O)c2ccc(OC(C)C)nc2)c1` (stereo not given): -35%; for `Cc1nc(C)c2c(n1)CCN(C(=O)CC1CC1)CC2`: -5.99%.
Consider `CCc1cc(C)c(C(=O)N2CCCC2CC(=O)c2cnn(C)c2)o1` (stereo not given), for which the Percent Effect came out at 19.9%.
For the compound `CCn1cnnc1C1CCN(C(=O)c2ccc3cc[nH]c3c2)CC1`, the Percent Effect is -9.96%.
For `CN(C)C(=O)c1cnc2n1CCN(Cc1ccccc1)C2`, the Percent Effect was -28%.
The result for `O=C(NCCOc1cccc(Cl)c1)C1CC(=O)N(CC2CC2)C1` (stereo not given) reads -10.5%; that for `Cc1noc(C)c1C(=O)NCc1ccc(N2CCOC(C)C2)nc1` (stereo not given), -60.1%.
The same measure for `COc1cccc(CN2CCOC(Cn3nc(C)cc3C)C2)c1` (stereo not given): -0.88%.
The result for `c1ccc(-c2ccc(C3CNCCO3)nc2)cc1` (stereo not given) reads -59.5%.
For the compound `N#CCSCCCN1CCN(C(=O)c2ccc(Cl)cc2)CC1`, the Percent Effect was -35.2%.
Regarding `CCS(=O)(=O)N1CCC2(CCC2NC(=O)c2ccn(C)c2)CC1` (stereo not given), the Percent Effect is 9%.
The result for `Cc1ccccc1C1(C(=O)NCCN2CCCC2)CCOCC1` reads 12.4%.
